Assay results from PubChem BioAssay (Tox21).
“And” between values parts separate entries of the source, which are not always exact repeats. Equal values may be shown once. Inconclusive results are not listed. Entries that show only a call come without a potency. Where a structure was tested more than once in an assay, its records may differ in their call. The source made the active and inactive calls. Calls follow the shape of the dose curve; as a rule, active = well fitted curve in the direction sought with a large enough effect in the repeat runs; inconclusive = weak or mixed curves; inactive = no such curve, though single readings can be large; an effect the other way counts as inactive or inconclusive.

Target: Nuclear receptor subfamily 1 group I member 2 (Homo sapiens) (UniProt O75469)
Sequence (O75469 whole entry, looked up): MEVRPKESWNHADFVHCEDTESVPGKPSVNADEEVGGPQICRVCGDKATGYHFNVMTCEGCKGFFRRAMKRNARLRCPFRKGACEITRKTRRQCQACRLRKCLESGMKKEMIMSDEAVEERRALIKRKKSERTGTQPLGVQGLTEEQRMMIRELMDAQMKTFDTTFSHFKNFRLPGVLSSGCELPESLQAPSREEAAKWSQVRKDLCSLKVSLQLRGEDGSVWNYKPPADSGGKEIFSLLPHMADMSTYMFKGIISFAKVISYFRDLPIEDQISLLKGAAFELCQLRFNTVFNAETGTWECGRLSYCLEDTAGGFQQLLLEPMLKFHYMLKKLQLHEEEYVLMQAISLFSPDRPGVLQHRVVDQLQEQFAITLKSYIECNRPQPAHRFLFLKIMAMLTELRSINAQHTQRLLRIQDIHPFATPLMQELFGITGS
Assay: Human pregnane X receptor (PXR) small molecule agonists, qHTS assay (AID 1346982); also: nearly all actives have a fitted effect of over 35% in size; also: potency is read from the fitted curve at half-maximal effect
Conditions: PXR-Luc HepG2, CYP3A4 luciferase reporter, 24 h; series mostly up to 92.4 µM
Summary of the method: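 PXR-Luc HepG2 reporter cells (CYP3A4-driven luciferase) in 5% charcoal-stripped FBS medium, plated 5 h before compound addition, then treated 24 h at 37C. Luciferase read by ONE-Glo luminescence after 30 min at room temperature.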

SMILES | Potency
CN(C)c1cccc(O)c1 | 49.3 µM (active) and 54.5 µM (active)
Nc1c(S(=O)(=O)O)cc(Br)c2c1C(=O)c1ccccc1C2=O | inactive and 48.6 µM (active)
CC(C)(N=C=O)c1cccc(C(C)(C)N=C=O)c1 | 10.8 µM (active) and 61.1 µM (active)
CCC(C)C=O (configuration not stated) | inactive
C=C(C)C(=O)OCCC[Si](OC)(OC)OC | 60.4 µM (active) and inactive
CC(C)(C)C1CCC(O)CC1 (configuration not stated) | inactive
CCCCCC/C=C/CCCCCCCC(=O)O | inactive
Cc1ccc(N)c(S(=O)(=O)O)c1 | inactive
CC1Cc2ccccc2N1NC(=O)c1ccc(Cl)c(S(N)(=O)=O)c1 (configuration not stated) | 30.6 µM (active) and 9.44 µM (active)
CC(C)Cc1ccccc1 | inactive
CCCCCCC(C)(C)S | 30.9 µM (active) and inactive
Oc1ccc(OCc2ccccc2)cc1 | 30 µM (active)
O=C1O[C@H](CO)[C@@H](O)[C@H](O)[C@H]1O | inactive
C[C@@H]1O[C@@H](OC[C@H]2O[C@@H](Oc3c(-c4ccc(O)c(O)c4)oc4cc(O)cc(O)c4c3=O)[C@H](O)[C@@H](O)[C@@H]2O)[C@H](O)[C@H](O)[C@H]1O | inactive
O=C(Oc1ccccc1)c1ccc(O)cc1 | inactive
O=[N+]([O-])c1cccc(Cl)c1 | inactive
O=C(O)c1cc(-c2ccccc2)nc2ccccc12 | inactive
CNC[C@H](O)[C@@H](O)[C@H](O)[C@H](O)CO | inactive
CCCCCCCCCC(=O)O | inactive
CCCCC(CC)COC(C)=O (configuration not stated) | inactive
O=[N+]([O-])C(CO)(CO)CO | 1.35 µM (active) and inactive
CC1=C(/C=C/C(C)=C/C=C/C(C)=C/CO)C(C)(C)CCC1 | 55.1 µM (active) and 32.3 µM (active)
C=C(C#N)C(=O)OCC | inactive
CC(C)(CO)COC(=O)C(C)(C)CO | inactive

Target: Nuclear receptor subfamily 1 group I member 2 (Rattus norvegicus) (UniProt Q9R1A7)
Sequence (Q9R1A7 whole entry, looked up): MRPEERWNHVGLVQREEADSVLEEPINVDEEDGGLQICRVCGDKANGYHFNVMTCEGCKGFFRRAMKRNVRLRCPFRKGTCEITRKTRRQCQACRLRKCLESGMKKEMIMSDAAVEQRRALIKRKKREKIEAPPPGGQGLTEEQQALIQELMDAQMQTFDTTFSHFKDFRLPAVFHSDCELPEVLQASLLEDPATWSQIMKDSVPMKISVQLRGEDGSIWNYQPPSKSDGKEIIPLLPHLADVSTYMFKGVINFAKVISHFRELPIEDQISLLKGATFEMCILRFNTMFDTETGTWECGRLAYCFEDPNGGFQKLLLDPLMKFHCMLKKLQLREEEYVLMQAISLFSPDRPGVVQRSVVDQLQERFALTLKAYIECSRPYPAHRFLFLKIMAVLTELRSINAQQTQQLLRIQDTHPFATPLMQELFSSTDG
Assay: Rat pregnane X receptor (rPXR) activation by small molecules, qHTS assay (AID 1346983); also: nearly all actives have a fitted effect of over 20% in size
Conditions: rPXR luciferase reporter cells, One-Glo luminescence, 24 h; max activation: stronger effect = higher value
Summary of the method: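 Cell-based rPXR luciferase reporter assay, 2,000 cells per well, rested 5hr at 37 C before compound addition in DMSO, then 24 hr at 37 C. One-Glo reagent was added and luminescence read after 30 min at room temperature.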

SMILES | max activation
CS(=O)(=O)Nc1ccc([N+](=O)[O-])cc1Oc1ccccc1 | -5.28% (inactive)
CC1Cc2ccccc2N1NC(=O)c1ccc(Cl)c(S(N)(=O)=O)c1 (configuration not stated) | -2.07% (inactive)
Oc1ccc(OCc2ccccc2)cc1 | -0.536% (inactive)
O=C1O[C@H](CO)[C@@H](O)[C@H](O)[C@H]1O | 1.43% (inactive)
C[C@@H]1O[C@@H](OC[C@H]2O[C@@H](Oc3c(-c4ccc(O)c(O)c4)oc4cc(O)cc(O)c4c3=O)[C@H](O)[C@@H](O)[C@@H]2O)[C@H](O)[C@H](O)[C@H]1O | -1.22% (inactive)
O=S(=O)(O)CCS | -3.83% (inactive)
CNC[C@H](O)[C@@H](O)[C@H](O)[C@H](O)CO | -2.23% (inactive)

Target: Nuclear receptor subfamily 1 group I member 2 (Homo sapiens) (UniProt O75469)
Assay: CYP3A4 induction through human pregnane X receptor (PXR) by small molecules, qHTS assay (AID 1346984); also: nearly all actives have a fitted effect of over 40% in size
Conditions: DPX-2 HepG2 PXR, CYP3A4-luciferin luminescence, 24 h; series mostly up to 46.1 µM
Summary of the method: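 DPX-2 HepG2 cells carrying a PXR response element and CYP3A4-promoter luciferase construct, treated with compounds 24 hr at 37C. Then P450-Glo CYP3A4 Luciferin-IPA substrate (3uM final) for 3 hr at 37C, One-Glo added, luminescence read.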

SMILES | outcome
CC1Cc2ccccc2N1NC(=O)c1ccc(Cl)c(S(N)(=O)=O)c1 (configuration not stated) | inactive
Oc1ccc(OCc2ccccc2)cc1 | inactive
O=C1O[C@H](CO)[C@@H](O)[C@H](O)[C@H]1O | inactive
C[C@@H]1O[C@@H](OC[C@H]2O[C@@H](Oc3c(-c4ccc(O)c(O)c4)oc4cc(O)cc(O)c4c3=O)[C@H](O)[C@@H](O)[C@@H]2O)[C@H](O)[C@H](O)[C@H]1O | inactive
O=S(=O)(O)CCS | inactive
CNC[C@H](O)[C@@H](O)[C@H](O)[C@H](O)CO | inactive

Target: Nuclear receptor subfamily 1 group I member 2 (Homo sapiens) (UniProt O75469)
Assay: Human pregnane X receptor (PXR) activation by small molecules, qHTS assay (AID 1346985); also: nearly all actives have a fitted effect of over 40% in size
Conditions: DPX-2 HepG2 CYP3A4-luciferase, 24 h; series mostly up to 38.3 µM
Summary of the method: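 DPX-2 cells (HepG2 co-transfected with a PXR response element and a CYP3A4-promoter luciferase construct) were seeded at 2,000 per well, rested 5 hr at 37C, then exposed to DMSO-dissolved compounds for 24 hr. Activation was read as luciferase luminescence.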

SMILES | outcome
CC1Cc2ccccc2N1NC(=O)c1ccc(Cl)c(S(N)(=O)=O)c1 (configuration not stated) | inactive
O=C1O[C@H](CO)[C@@H](O)[C@H](O)[C@H]1O | inactive
C[C@@H]1O[C@@H](OC[C@H]2O[C@@H](Oc3c(-c4ccc(O)c(O)c4)oc4cc(O)cc(O)c4c3=O)[C@H](O)[C@@H](O)[C@@H]2O)[C@H](O)[C@H](O)[C@H]1O | inactive
O=S(=O)(O)CCS | inactive
CNC[C@H](O)[C@@H](O)[C@H](O)[C@H](O)CO | inactive
